Experimental data from publication PMC4336329 (PLoS ONE, 2015).
Among all 310,000 compounds or so, about 14,000 (4.5%) showed an effect of 50% or more. Effects have a minus sign here. This is one part of a sample in which strong results are shown more often than they occur.

These compounds were tested against human ether-à-go-go-related gene (hERG) potassium channel (human, UniProt Q12809) (assay: primary screen, population patch clamp on CHO cells stably expressing hERG; higher = less effect of the substance).
Sequence of human ether-à-go-go-related gene (hERG) potassium channel (Q12809 whole entry, looked up): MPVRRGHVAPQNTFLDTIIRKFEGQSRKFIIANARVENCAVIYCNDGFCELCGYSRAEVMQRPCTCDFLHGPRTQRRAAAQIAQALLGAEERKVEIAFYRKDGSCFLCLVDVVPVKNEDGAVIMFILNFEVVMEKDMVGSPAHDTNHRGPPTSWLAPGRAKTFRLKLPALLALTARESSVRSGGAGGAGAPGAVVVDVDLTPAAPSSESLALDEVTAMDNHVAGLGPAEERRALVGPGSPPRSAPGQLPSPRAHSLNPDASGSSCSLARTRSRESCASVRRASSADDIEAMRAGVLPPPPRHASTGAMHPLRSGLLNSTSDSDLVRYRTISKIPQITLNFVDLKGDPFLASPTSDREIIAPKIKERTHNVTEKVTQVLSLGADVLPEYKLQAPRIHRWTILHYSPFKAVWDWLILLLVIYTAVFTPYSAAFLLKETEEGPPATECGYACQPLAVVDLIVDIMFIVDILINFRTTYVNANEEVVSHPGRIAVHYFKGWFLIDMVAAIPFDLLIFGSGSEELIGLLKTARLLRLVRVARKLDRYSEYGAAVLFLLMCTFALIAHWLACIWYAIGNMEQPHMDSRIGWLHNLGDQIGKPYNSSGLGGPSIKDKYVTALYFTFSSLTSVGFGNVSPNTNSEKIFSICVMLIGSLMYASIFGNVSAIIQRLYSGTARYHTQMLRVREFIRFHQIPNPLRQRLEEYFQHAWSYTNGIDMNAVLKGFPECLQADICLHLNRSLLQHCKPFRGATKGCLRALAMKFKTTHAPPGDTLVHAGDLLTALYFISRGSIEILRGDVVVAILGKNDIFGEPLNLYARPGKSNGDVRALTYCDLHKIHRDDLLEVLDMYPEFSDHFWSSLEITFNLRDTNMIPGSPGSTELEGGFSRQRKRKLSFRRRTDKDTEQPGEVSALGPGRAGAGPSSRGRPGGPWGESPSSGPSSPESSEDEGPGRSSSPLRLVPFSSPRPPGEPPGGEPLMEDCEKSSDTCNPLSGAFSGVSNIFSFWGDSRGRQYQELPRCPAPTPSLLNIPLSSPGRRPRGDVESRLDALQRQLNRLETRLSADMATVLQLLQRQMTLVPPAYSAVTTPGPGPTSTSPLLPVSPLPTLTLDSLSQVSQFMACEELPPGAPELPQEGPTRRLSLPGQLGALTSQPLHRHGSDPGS
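Also: peak tail current of the secondary pulse compared with the same well before compound.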

Structure (SMILES) | hERG current change (%, negative = inhibition) at 10uM [%]
O=C1NC2=C(CCc3ccccc32)C(c2ccc(Br)cc2)N1 (stereo not shown) | -56.3
C=CCN(CC=C)C(=O)C1CCN(S(=O)(=O)c2ccc(-n3cnnn3)cc2)CC1 | -54.4
CCOC(=O)c1ccc(CC2SC(N)=NC2=O)cc1 (stereo not shown) | 2.63
COc1ccc(N(CC(=O)NCc2cccnc2)S(=O)(=O)c2c(C)nn(C)c2C)cc1 | 3.1
COC(=O)c1[nH]c2ccc(Cl)cc2c1NC(=O)CCN1CCOCC1 | 2.71
O=C(Nc1ccccc1C(F)(F)F)N1CCCCCC1 | 8.71
O=[N+]([O-])c1cccc2c(N3CCOCC3)ccnc12 | -17.6
O=C(Cn1c(CN2CCCCC2)nc2ccccc2c1=O)NCc1ccco1 | -15.4
Cc1nn(C(C)(C)C)c(C)c1/C=N/OC(=O)Nc1ccc(Cl)c(Cl)c1 | 1.85
CC1(C)Cc2c(cnn2-c2ccc(F)cc2)C(NC(=O)CCn2cncn2)C1 (stereo not shown) | -69.1
Cc1cccc(C)c1OCC(=O)Nc1ccc(N2CCOCC2)cc1 | -4.13
CCC(C)c1ccc(NC(=S)N2CCCC2)cc1 (stereo not shown) | 1.86
O=[N+]([O-])c1ccc(N2CCN(CCO)CC2)cc1NCc1ccco1 | -32.2
Cc1cccc2cc(CN(CC3CCCO3)C(=O)NC3CCCCC3)c(=O)[nH]c12 (stereo not shown) | -9.99
N#CC(Sc1ccccn1)c1ccc(Cl)cc1 (stereo not shown) | -18.2
O=[N+]([O-])c1cccc(S(=O)(=O)[N-]c2nc3ccccc3nc2-n2cc[n+](Cc3ccccc3)c2)c1 | -5.11
COc1cccc(-c2nc(CS(=O)(=O)CC(=O)NC3CC3)c(C)o2)c1 | 16.1
O=C1CC(N2CCN(C3CCc4ccccc4C3)CC2)C(=O)N1c1ccccc1 (stereo not shown) | -64.6
COc1cccc(/C=C/C(=O)OCC(=O)c2c[nH]c3ccccc23)c1 | 13
CCOC(=O)N1CCC(Nc2c(-c3ccccc3)c(=O)c2=O)CC1 | -23.2
CCCCc1nc2ccccc2c(N)c1CCC.O=C(O)c1cc([N+](=O)[O-])ccc1Cl | -66.4
Cl.Oc1ccccc1Nc1nc(NCc2ccccc2)c2ccccc2n1 | -1.42
O=Cc1cn(CC(O)CN2CCCCC2)c2ccccc12 (stereo not shown) | 27.3
C=CCn1c(SCc2c(C(=O)OC)sc(N)c2C(=O)OC)nnc1-c1ccc(Br)cc1 | -65.4
Nc1c(Cl)ncnc1N/N=C/c1ccnc2ccccc12 | 1.91
